Reference: the supplement of paper PMC11732987, “Enantioselective OTUD7B fragment discovery through chemoproteomics screening and high-throughput optimisation” (Communications Chemistry, 2025)

What was measured:
Assay in all cases: log2 ratio of Biotin-Ahx-Ub-VS probe labelling (fragment/DMSO); higher = less target engagement (more negative = stronger competition), active = hit call of the paper (q ≤ 0.05, log2 ratio ≤ -1)
Settings in all cases: compound concentration: 200 uM; treatment time: 3 h
ALG13 = biological target: T1, ALG13 (UniProt Q9NP73)
T1 sequence (whole entry): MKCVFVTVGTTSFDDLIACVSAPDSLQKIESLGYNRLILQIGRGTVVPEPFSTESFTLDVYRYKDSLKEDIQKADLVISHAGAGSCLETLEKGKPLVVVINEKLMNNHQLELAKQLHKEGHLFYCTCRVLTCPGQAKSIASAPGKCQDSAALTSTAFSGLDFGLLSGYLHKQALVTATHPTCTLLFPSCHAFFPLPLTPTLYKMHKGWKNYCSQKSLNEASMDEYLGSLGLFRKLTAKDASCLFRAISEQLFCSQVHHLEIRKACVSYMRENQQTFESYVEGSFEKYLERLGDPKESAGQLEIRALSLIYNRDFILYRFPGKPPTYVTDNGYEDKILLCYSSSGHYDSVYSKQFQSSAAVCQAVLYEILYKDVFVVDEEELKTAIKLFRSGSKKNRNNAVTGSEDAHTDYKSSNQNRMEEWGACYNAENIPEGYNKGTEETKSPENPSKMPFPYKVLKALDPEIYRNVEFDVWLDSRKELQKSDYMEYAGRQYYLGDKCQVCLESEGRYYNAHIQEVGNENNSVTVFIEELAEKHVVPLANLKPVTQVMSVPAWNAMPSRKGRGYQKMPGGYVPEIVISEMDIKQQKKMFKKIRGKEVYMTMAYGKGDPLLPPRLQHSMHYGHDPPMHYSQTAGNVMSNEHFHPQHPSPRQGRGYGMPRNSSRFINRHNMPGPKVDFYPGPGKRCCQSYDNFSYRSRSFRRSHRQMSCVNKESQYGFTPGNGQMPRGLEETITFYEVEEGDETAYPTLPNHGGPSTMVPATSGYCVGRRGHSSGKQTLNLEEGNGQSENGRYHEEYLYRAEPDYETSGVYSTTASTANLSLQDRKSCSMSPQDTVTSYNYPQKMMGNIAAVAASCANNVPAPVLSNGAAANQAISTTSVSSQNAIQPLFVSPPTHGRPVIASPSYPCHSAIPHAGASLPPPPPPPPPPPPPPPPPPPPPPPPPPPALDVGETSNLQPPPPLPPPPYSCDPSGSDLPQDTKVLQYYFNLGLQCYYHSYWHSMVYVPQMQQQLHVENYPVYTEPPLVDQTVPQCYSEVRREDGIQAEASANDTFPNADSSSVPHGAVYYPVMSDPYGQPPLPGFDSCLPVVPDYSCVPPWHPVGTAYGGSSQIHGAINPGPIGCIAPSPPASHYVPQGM
How it was run: (§1)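 Fragment (200 µM) or vehicle was incubated for 3 h with triplicate HEK293T lysate samples of 495 µg, which were then treated with Biotin-Ahx-Ub-VS at 0.5 µM final for 1 h. Labelled DUBs were enriched on NeutrAvidin, digested with LysC and trypsin, and analysed by diaPASEF LC-MS/MS. Values are average log2 fragment/vehicle ratios from an unpaired t-test on global-median-normalised Spectronaut label-free quantities, using proteins with ≥2 unique peptides.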

ATXN3 = ATXN3 (UniProt P54252)
How it was run: as §1

BAP1 = biological target: T2, BAP1 (UniProt Q92560)
T2 sequence (whole entry): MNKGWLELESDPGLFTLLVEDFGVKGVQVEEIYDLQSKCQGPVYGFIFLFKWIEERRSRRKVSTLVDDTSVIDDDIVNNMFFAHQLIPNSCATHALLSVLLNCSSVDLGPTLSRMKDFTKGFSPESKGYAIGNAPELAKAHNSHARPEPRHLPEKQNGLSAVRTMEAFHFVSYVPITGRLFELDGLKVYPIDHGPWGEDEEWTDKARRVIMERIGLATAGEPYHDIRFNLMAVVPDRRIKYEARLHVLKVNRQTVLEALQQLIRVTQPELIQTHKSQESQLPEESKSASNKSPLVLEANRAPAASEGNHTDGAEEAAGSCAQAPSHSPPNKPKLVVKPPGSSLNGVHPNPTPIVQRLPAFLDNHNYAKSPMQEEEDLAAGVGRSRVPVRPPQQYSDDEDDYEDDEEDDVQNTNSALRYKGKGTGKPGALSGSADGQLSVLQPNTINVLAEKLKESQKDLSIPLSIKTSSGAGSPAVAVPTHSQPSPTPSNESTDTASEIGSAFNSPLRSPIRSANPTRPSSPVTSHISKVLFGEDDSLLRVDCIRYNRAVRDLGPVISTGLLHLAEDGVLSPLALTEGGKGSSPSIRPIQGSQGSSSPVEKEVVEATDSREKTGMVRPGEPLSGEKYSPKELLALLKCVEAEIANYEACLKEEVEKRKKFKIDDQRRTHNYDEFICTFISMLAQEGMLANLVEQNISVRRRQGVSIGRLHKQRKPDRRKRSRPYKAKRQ
How it was run: as §1

EIF3F = EIF3F (UniProt O00303)
How it was run: as §1

EIF3H = EIF3H (UniProt O15372)
How it was run: as §1

FAM105A = biological target: T3, FAM105A (UniProt Q9NUU6)
T3 sequence (whole entry): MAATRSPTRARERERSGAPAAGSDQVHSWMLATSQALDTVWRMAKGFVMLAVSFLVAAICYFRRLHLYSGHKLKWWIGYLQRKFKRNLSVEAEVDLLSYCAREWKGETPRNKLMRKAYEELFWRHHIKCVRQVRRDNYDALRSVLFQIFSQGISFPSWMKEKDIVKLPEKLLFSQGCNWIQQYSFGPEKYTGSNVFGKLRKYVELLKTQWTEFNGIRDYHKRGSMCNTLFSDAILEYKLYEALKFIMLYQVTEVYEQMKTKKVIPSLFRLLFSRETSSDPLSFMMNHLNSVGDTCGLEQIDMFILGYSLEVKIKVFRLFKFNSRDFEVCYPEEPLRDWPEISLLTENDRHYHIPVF
How it was run: as §1

OTUB1 = OTUB1 (UniProt Q96FW1)
How it was run: as §1

OTUD4 = biological target: T4, OTUD4 (UniProt Q01804)
T4 sequence (whole entry): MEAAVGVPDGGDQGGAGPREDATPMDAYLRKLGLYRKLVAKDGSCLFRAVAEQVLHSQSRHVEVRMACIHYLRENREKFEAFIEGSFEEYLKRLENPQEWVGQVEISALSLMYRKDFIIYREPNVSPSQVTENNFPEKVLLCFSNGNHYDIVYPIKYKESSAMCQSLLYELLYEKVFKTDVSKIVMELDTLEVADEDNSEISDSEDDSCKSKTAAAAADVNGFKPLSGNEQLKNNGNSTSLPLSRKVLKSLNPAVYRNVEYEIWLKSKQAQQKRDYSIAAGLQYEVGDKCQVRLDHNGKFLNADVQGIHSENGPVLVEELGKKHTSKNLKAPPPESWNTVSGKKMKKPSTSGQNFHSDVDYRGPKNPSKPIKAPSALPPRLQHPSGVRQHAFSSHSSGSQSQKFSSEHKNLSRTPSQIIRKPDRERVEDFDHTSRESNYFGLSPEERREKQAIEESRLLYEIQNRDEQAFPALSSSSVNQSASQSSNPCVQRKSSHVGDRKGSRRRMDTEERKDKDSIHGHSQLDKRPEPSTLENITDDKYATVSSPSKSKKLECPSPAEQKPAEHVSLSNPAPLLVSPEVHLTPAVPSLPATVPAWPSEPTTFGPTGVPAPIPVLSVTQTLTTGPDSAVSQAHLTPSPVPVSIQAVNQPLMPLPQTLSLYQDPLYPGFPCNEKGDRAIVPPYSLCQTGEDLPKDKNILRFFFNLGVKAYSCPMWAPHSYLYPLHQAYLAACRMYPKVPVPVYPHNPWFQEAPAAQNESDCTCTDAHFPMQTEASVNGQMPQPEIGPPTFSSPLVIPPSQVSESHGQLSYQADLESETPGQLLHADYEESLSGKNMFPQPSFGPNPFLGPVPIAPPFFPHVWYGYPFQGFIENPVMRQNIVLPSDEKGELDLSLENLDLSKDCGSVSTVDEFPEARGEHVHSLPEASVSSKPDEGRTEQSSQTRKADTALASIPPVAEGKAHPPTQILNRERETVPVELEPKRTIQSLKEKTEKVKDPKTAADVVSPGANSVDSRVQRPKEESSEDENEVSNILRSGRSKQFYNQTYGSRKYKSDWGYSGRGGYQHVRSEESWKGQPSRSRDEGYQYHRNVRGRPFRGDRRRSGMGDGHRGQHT
How it was run: as §1

OTUD5 = biological target: T5, OTUD5 (UniProt Q96G74)
T5 sequence (whole entry): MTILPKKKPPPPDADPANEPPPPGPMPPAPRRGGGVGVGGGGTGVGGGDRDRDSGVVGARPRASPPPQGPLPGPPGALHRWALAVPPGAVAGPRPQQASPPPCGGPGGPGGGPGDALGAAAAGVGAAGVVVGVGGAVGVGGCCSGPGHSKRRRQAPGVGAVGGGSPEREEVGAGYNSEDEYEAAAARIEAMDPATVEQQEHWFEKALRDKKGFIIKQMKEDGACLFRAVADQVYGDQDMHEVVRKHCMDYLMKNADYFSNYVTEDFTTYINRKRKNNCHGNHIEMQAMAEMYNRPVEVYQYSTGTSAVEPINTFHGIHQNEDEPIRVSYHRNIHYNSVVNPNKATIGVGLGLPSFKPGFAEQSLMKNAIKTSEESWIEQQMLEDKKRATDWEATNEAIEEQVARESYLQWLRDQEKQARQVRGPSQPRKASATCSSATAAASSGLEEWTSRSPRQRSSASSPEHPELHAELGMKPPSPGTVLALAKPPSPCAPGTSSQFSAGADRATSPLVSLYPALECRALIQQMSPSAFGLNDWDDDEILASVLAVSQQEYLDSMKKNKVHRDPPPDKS
How it was run: as §1

Measured: log2 ratio of Biotin-Ahx-Ub-VS probe labelling

Sequence of ATXN3 (P54252 whole entry): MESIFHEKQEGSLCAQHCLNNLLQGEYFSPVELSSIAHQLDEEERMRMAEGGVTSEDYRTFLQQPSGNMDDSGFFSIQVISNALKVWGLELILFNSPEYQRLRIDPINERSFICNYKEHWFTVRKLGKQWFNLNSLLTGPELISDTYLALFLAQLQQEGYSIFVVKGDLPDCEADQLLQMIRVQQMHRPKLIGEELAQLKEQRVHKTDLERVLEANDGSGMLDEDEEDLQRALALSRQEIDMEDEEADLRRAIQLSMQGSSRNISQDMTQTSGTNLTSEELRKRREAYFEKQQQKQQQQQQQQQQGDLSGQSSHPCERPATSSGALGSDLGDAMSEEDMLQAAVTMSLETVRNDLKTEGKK
Sequence of EIF3F (O00303 whole entry): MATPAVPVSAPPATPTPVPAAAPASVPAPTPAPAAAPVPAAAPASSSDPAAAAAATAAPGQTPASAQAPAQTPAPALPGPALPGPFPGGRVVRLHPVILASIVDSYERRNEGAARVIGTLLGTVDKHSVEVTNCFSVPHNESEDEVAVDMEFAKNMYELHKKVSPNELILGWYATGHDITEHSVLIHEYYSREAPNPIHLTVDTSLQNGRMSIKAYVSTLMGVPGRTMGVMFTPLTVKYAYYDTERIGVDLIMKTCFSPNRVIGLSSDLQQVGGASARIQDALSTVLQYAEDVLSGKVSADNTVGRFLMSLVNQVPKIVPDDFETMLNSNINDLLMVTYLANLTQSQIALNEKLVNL
Sequence of OTUB1 (Q96FW1 whole entry): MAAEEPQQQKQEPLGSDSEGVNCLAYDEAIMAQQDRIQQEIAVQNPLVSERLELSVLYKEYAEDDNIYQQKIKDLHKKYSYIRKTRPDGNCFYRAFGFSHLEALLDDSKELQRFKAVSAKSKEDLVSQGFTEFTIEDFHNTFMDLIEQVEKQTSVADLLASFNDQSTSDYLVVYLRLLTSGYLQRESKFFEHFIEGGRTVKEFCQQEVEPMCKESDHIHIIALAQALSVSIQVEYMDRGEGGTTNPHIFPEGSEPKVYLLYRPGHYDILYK
Sequence of EIF3H (O15372 whole entry): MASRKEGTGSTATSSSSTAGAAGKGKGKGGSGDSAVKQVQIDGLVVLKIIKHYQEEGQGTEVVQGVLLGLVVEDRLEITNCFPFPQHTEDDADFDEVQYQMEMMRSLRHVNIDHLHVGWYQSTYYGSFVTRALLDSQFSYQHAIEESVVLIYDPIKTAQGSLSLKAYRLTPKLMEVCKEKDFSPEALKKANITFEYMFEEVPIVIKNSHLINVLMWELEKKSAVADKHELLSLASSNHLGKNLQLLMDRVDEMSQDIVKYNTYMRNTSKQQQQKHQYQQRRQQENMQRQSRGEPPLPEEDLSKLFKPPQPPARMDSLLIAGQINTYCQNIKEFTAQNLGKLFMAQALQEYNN

C[C@H]1CN(C(=O)CCl)CCN1C(=O)c1cnn(C)c1.Cl
inactive: ALG13 0.134 | ATXN3 -0.631 | BAP1 -0.356 | EIF3F 0.132 | EIF3H 0.0411 | FAM105A 0.375 | OTUB1 -0.204 | OTUD4 -0.236 | OTUD5 -0.326
